Columns and labels:
Conditions in all cases: protein: recombinant; tags: C-terminal His (pET42b), not removed; chain copies: 2; label: captured on SA chip through 20-nt ReDCaT single-stranded 3' overhang of strand 2; dsDNA, one strand shown
RccR-His [1] = target: T1, RccR-His (Pseudomonas fluorescens SBW25, UniProt A0ACD4XSS6 1-288); experiment: SPR (ReDCaT); SPR ReDCaT, 10 mM HEPES pH 7.4, 300 mM NaCl, 3 mM EDTA, 0.05% Tween-20, 25 C; high values mean tight binding
RccR-His [2] = target: T1, RccR-His; experiment: SPR (ReDCaT); KDPG 0 uM; SPR ReDCaT, 10 mM HEPES pH 7.4, 300 mM NaCl, 3 mM EDTA, 0.05% Tween-20, 25 C; high values mean tight binding
RccR-His [3] = target: T1, RccR-His; experiment: SPR (ReDCaT); KDPG 1 uM; SPR ReDCaT, 10 mM HEPES pH 7.4, 300 mM NaCl, 3 mM EDTA, 0.05% Tween-20, 25 C; high values mean tight binding
RccR-His [4] = target: T1, RccR-His; experiment: SPR (ReDCaT); KDPG 10 uM; SPR ReDCaT, 10 mM HEPES pH 7.4, 300 mM NaCl, 3 mM EDTA, 0.05% Tween-20, 25 C; high values mean tight binding
RccR-His [5] = target: T1, RccR-His; experiment: SPR (ReDCaT); KDPG 100 uM; SPR ReDCaT, 10 mM HEPES pH 7.4, 300 mM NaCl, 3 mM EDTA, 0.05% Tween-20, 25 C; high values mean tight binding

GATGTAGTGCTTGAAAAAAAGCACTACAAA
binding signal (RccR-His [1]): 82.8 %Rmax | binding signal (RccR-His [2]): 67.2 %Rmax | binding signal (RccR-His [3]): 104 %Rmax | binding signal (RccR-His [4]): 119 %Rmax | binding signal (RccR-His [5]): 121 %Rmax

TATGTAGTGAGCAAAAATAATCACTACATA
binding signal (RccR-His [1]): 59.1 %Rmax

ATGTAGGGTCCGCCGAAGACCACTACCT
binding signal (RccR-His [1]): 3.18 %Rmax

CTTGTAGTATAACTACAAGCTTGCTACATC
binding signal (RccR-His [1]): 158 %Rmax | binding signal (RccR-His [2]): 161 %Rmax | binding signal (RccR-His [3]): 152 %Rmax | binding signal (RccR-His [4]): 125 %Rmax | binding signal (RccR-His [5]): 105 %Rmax

CATGTAGTATGCCCAACCGTGCACTACATA
binding signal (RccR-His [1]): 55.1 %Rmax

AATGTAGCCCCTTTTTTCAGCCCCTACATG
binding signal (RccR-His [1]): 6.22 %Rmax

CTTGTGTAGTTTTACTACTCGTATATACAT
binding signal (RccR-His [1]): 126 %Rmax | binding signal (RccR-His [2]): 121 %Rmax | binding signal (RccR-His [3]): 116 %Rmax | binding signal (RccR-His [4]): 86.8 %Rmax | binding signal (RccR-His [5]): 29.9 %Rmax

CGGTAGTAGTGCGCAACTTTCTACTACAAA
binding signal (RccR-His [1]): 35.9 %Rmax

CTTGTAGTTAATTTTTCGTCACCCGTCATA
binding signal (RccR-His [1]): 8.34 %Rmax

From paper PMC5489143, “One ligand, two regulators and three binding sites: How KDPG controls primary carbon metabolism in Pseudomonas”
